High-throughput results as filed in PubChem.
Sm TGR block: blocks Schistosoma mansoni thioredoxin glutathione reductase. AID 485364. purified TGR, DTNB reduction, TNB absorbance 405 nm. Potency, µM (top dose mostly 114 µM), inactives show at the top dose activity change, negative = inhibition, most hits filed as inhibitors. 360,000 tested, 3% active. Q962Y6; also: nearly all actives have a fitted effect of over 60% in size
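First, TGR (20 nM dispensed) and NADPH were mixed with compound. Second, a 15 min room-temperature incubation followed. Third, further NADPH and then DTNB were added to start the reaction. Finally, TNB absorbance was monitored kinetically.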
RE007 growth inh: less growth of the S. pombe RE007 Vpr strain. S. pombe RE007 Vpr strain, BacTiter-Glo ATP luminescence, 24 h. Potency, µM (highest dose often 92.2 µM), inactives show at the highest dose activity change, negative = less growth, most hits filed as inhibitors. 360,000 tested, 0.21% active. AID 651644; active = well fitted falling curve with a large enough effect; inconclusive = small, poorly fitted or top-dose-only effect; inactive = no such curve, though single readings can be large or run the other way; also: nearly all actives have a fitted effect of over 50% in size
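Fission yeast strain RE007, carrying one chromosomally integrated HIV-1 vpr copy, was seeded at OD 0.01 in PMG+AL medium with 23 nL pinned compound. After 24 h at 30 °C and 99% humidity, viability was read by BacTiter-Glo luminescence.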
HCV inhibitor: HCV inhibition; Huh7.5.1 HCVcc-Cre infection, luciferase reporter, 44 h; Potency, µM (highest dose often 41.8 µM), for the others: at the highest dose activity change, negative = inhibition, hits mostly inhibitors; 340,000 tested, 3.4% active; AID 651820
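A cell-based infection assay in which seeded cells (1,000 per well) receive test compound after 4 h, are inoculated with HCVcc-Cre at approximately 0.5 moi, and are incubated 44 h before luminescence detection.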
FMDV inh: blocks foot and mouth disease virus. FMDV antiviral cell-based qHTS. Potency, µM (top dose mostly 57.9 µM), inactives show at the highest dose activity change, negative = inhibition, usual class: inhibitors. 410,000 tested, 1.2% active; calls by dose curve; tested in HEK293T cells; also: read-out not given here; nearly all actives have a fitted effect of over 45% in size
Lassa entry inh: inhibitors of Lassa virus binding or cell entry; 300,000 tested, 1.2% active; Potency, µM (doses to about 37.9 µM), for the others: at the top dose activity change, negative = inhibition, hits mostly inhibitors; Lassa virus pseudotype entry inhibition, cell reporter; calls by dose curve; tested in HEK293 cells; also: nearly all actives have a fitted effect of over 50% in size
Marburg entry inh: inhibitors of Marburg virus binding or cell entry. Potency, µM (highest dose often 37.8 µM), for inactives: at the highest dose activity change, negative = inhibition, hits mostly inhibitors. AID 540276. 300,000 tested, 1.8% active. Marburg virus pseudotyped entry inhibition, cell reporter; calls by dose curve; tested in HEK293 cells
Active calls of the source: *; ? = inconclusive; . = no result given; [ ] = dose if it differs, or a comment. Shown are actives, neighbours in structure and some others; about 7.2% of the full set was active somewhere. Unless noted, calls follow the shape of the dose curve; as a rule, active = well fitted curve in the direction sought with a large enough effect; inconclusive = small, poorly fitted or top-dose-only effect, or another doubt; inactive = no such curve, though single readings can be large; an effect the other way counts as inactive or inconclusive. % is scaled to controls: 0 for no effect and ±100 for the full control effect; potency is read from the fitted curve at half-maximal effect.

SMILES | Sm TGR block | RE007 growth inh | HCV inhibitor | FMDV inh | Lassa entry inh | Marburg entry inh
COc1ccc2[nH]c3c(c2c1)CCN1C(=O)N([C@@H](C)C(=O)NCc2c(F)cccc2Cl)C(=O)[C@]31C | 4.5% | ? | ? | ? | . | .
C=CCOC(=O)/C(=C\c1cccc2ccccc12)NC(=O)c1ccccc1 | 8.5% | -25.5% | 7.94µM* | 25.1% | 8.1% | -0.9%
Cc1cc2c(NC3CCCCC3)ncnc2s1 | -13.4% | -11.8% | 10µM* | 0.0% | ? | ?
COCCCNCCCOc1ccc(C(C)(C)c2ccccc2)cc1 | 7.9% | -0.2% | ? | -9.1% | ? | ?
COc1ccccc1NC(=S)NCCc1ccc(S(N)(=O)=O)cc1 | -5.9%[57.1 µM] | 27.4% | 9.9% | -13.5% | 2.6% | -6.3%[14.2 µM]
N#CC1=C2SC=C(c3ccc(Br)cc3)N2CCCC1=O | 7.7% | ? | 11.2µM* | -5.7% | 3.2%[46.1 µM] | ?
O=C(NC1(C(F)(F)F)C(=O)Nc2c1c(=O)[nH]c(=O)n2CCc1ccccc1)c1ccc(Cl)cc1 (configuration not stated) | 17.7% | . | . | -5.6% | -22.3%[46.1 µM] | .
CC[N+](C)(CC)CCCCOc1ccc2c(c1)C(=O)c1cc(OCCCC[N+](C)(CC)CC)ccc1-2 | 5.62µM* | ? | ? | -15.7% | . | .
Cc1cc(C(=O)Nc2ccc(Cl)cc2)n(-c2ccccc2)n1 | -11.3% | 3.1% | -2.0% | 18.5% | -11.4%[46.1 µM] | -1.2%[46.1 µM]
Nc1c(Cl)ncnc1N/N=C/c1ccnc2ccccc12 | -23.8% | -4.7% | -16.3% | 16.1% | 2.9% | -0.1%
COC(=O)c1cccc(NC(=O)N(C)CCc2c(C)nn(C)c2C)c1 | 1.1% | . | . | 19.5% | -10.5%[46.1 µM] | .
CCN1C/C(=C/c2ccc(N3CCOCC3)cc2)C(=O)/C(=C/c2ccc(N3CCOCC3)cc2)C1 | -20.5% | ? | ? | 28.2µM* | ? | ?
C=CCN(CC=C)Cc1c(O)ccc2c(=O)c(-c3ccccc3)coc12 | 12.6µM* | 1.4% | -21.7% | 21.2% | ? | -6.5%[46.1 µM]
CCOc1ccccc1NC(=O)c1cn(C2CCCCC2)c(=O)c2c1c1ccccc1n2C | 1.0% | . | . | -17.8% | ? | -0.2%[46.1 µM]
COc1cc(-c2nc3ccccn3c2/N=C/c2cc(OC)c(O)cc2Cl)ccc1O | 25.1µM* | ? | -5.7% | 6.5% | 24.1%[46.1 µM] | ?
Cc1nc2ccccn2c(=O)c1NC(=O)c1ccccc1Cl | 2.3% | . | . | 6.2% | 6.1%[46.1 µM] | .
Cc1cccc(N2CCN(CCCNc3ncnc4onc(-c5ccc(Cl)cc5)c34)CC2C)c1 (configuration not stated) | 7.1% | . | . | -24.7% | 0.3%[46.1 µM] | .
Cc1nn(-c2ccc(F)cc2)c(C)c1CNC(=O)c1ccc(-n2cc(NC(=O)c3ccoc3)cn2)cc1 | . | . | . | -10.0% | . | .
O=C(c1ccco1)N1CCN(c2ccc([N+](=O)[O-])cc2F)CC1 | 35.5µM* | -3.4% | -18.1% | 11.8% | 14.5%[46.1 µM] | 17.8%[46.1 µM]
CCOc1ccc(CC(=O)NNC(=O)/C=C/C(=O)O)cc1 | 17.8µM* | 0.7% | -26.7% | -3.8% | -4.0% | 2.9%
O=C(Nc1nnc(-c2ccc(F)cc2)o1)c1cccc([N+](=O)[O-])c1 | 0.1% | -7.8% | 12.6µM* | 19.0% | -25.1% | ?
Cc1cccc(-n2ncc3c(N4CCC(C)CC4)ncnc32)c1 | -1.3% | -22.0% | -2.7% | 3.9% | . | .
Cc1ccc(-c2nc(S(=O)(=O)c3ccc(C)cc3)c(N3CCOCC3)o2)cc1 | 3.55µM* | 3.7% | 6.4% | 43.1% | . | 0.8%[46.1 µM]
CC(C)(C)c1cc(CSC(=S)NC2CCS(=O)(=O)C2)c(Br)c(C(C)(C)C)c1 (configuration not stated) | -1.9% | -4.1% | 12.2% | 15.8µM* | ? | ?
CCOC(=O)c1noc2nc(C)n(Cc3cccc(C#N)c3)c(=O)c12 | -3.3% | . | . | -16.1% | 1.6%[46.1 µM] | .
SMILES | Sm TGR block | RE007 growth inh | HCV inhibitor | FMDV inh | Lassa entry inh | Marburg entry inh
Cc1ccc(C)c(S(=O)(=O)N2CCCCC2CCNC(=O)C(=O)NCc2cccnc2)c1 (configuration not stated) | 0.3% | -13.7% | -24.7% | ? | -14.4% | ?
Cc1ccc(NC(=O)c2cc(C)n(-c3cccc(C)c3)c2C)cc1 | -15.0% | -5.9% | ? | 9.9% | 10µM* | 6.51µM*
Cc1ccc(CNC(=O)c2cc3c(=O)n(C)c4ccccc4c3n2C)o1 | -25.9% | 23.5% | -22.6% | -11.8% | . | 0.9%
c1ccc(CN2CCC3(CC2)Nc2ccccc2CO3)cc1 | 2.6% | 3.9% | -3.3% | 13.7% | -1.3% | -19.3%
c1ccc(CN2CCC3(CCCc4ccccc43)CC2)cc1 | -3.9% | -13.3% | ? | ? | ? | 6.31µM*
COc1ccc(CNC(=O)c2cccn2-c2nnc(N3CCCCC3)s2)c(OC)c1 | -0.5% | . | . | -5.2% | 1.6%[46.1 µM] | .
CCOC(=O)/C=c1\s/c(=C\c2c(OCC)ccc3ccccc23)c(=O)n1CC(=O)NCC1CCCO1 (configuration not stated) | 7.5% | -10.0% | 3.55µM* | -23.1% | ? | ?
Cc1ccc(-n2ncc3c(SCc4cccnc4)ncnc32)c(C)c1 | 1.0% | 35.5% | 11.2µM* | -26.7% | 2.82µM* | ?
O=C(Nc1cccc(OCC(=O)N2CCOCC2)c1)c1cccc([N+](=O)[O-])c1 | . | -1.6% | 8.6% | 1.1% | 8.6% | 11.9%
Cc1cccc(-n2ncc3c(N4CCCC(C)C4)ncnc32)c1 (configuration not stated) | 12.4% | . | . | 25.1µM* | -22.5%[46.1 µM] | .
CC(=O)C1CCC2C3CC(C)C4=CC(=O)CC[C@@]4(C)C3C(O)C[C@@]12C (some centres not stated) | . | . | . | -14.0% | . | .
c1ccc(N2CCOCCOCCOCCOCCOCC2)cc1 | 11.2% | -18.3% | -2.1% | -9.7% | ? | 3.0%
O=C1c2ccc(-c3ccc(F)cc3OCc3ccccc3)cc2S(=O)(=O)c2cccc(C(=O)N3CCN(c4ncc(Br)cn4)CC3)c21 | . | 2.9% | 9.6% | -10.9% | . | .
Cc1ccc(S(=O)(=O)NC2OC(=O)C(Cl)=C2Cl)cc1 (configuration not stated) | 2.82µM* | -8.9% | -3.2% | ? | 13.5% | 4.4%
O=C(COc1cccc(NC(=O)c2cccc([N+](=O)[O-])c2)c1)c1ccc(Br)cc1 | 4.5% | 3.3% | 14.1µM* | 20µM* | 22.4µM* | ?
